# Bioassay records from PubChem.
# ERK EGF block – inhibitors of EGF-stimulated ERK signaling pathway | HEK293-V1b, EGF-stimulated phospho-ERK AlphaScreen | Potency, µM (doses to about 11.5 µM), without a hit: top-dose activity change, negative = inhibition, actives largely listed as inhibitors | 0.41% of 130,000 active | AID 1454; active = well fitted inhibition curve with a large enough effect;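 also: plate controls were stimulated vehicle wells for no effect and unstimulated vehicle basal for full effect; nearly all actives have a fitted effect of over 55% in size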
#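 Cell line HEK293 (stable V1b), low serum overnight. Pretreatment: compound 30 min, 37C. EGF 25 nM, 5 min. Detection: SureFire AlphaScreen, 5 h RT. AC50 via standard Hill equation.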
# Numbers without * were called inactive; ! = repeats disagree; [ ] = another dose, or the depositor's remark. The full list was thinned out, with hits kept by preference. Potency is read from the fitted curve at half-maximal effect.
SMILES,ERK EGF block
Cc1cc(/C=C2\SC(=S)N(C)C2=O)c(C)n1-c1cccc(O)c1,28µM*
CCOC(=O)/C(C#N)=C(C)/C=C1\Sc2ccccc2N1CC,3%
CCN1C(=O)/C(=C/C2=Cc3ccccc3OC2C)SC1=S (stereo unspecified),16µM*
CCc1cccc2nc3c(c([Si](C)(C)C)c12)Cn1c-3cccc1=O,-1%
Cc1ccc2ncnc(Nc3ccccc3)c2c1,3.5µM*
CC1=NN(c2ccccc2)C(=O)/C1=C\C=C\c1ccccc1,25µM*
CS(=O)(=O)N1CCC2(CCCN(C(=O)Nc3ccccc3)C2)CC1,7%
COCC(=O)N1CCC2(CC1)CCN(c1ncccn1)CC2,2%
COc1ccccc1CNc1ncncc1-c1ccoc1,26%
C=CCOC(=O)N[C@@H](CC(C)C)/C(C(=O)OC)=C(\C)NCc1ccccc1,3%
CC1=C2C(=COC(C)C2C)C(=O)C(C(=O)O)=C1O (stereo unspecified),9%
C=CC[n+]1c(/C=C2\C=Cc3cc(C)ccc3N2CC)ccc2ccccc21,22µM*
COCCN1C(=O)/C(=C/c2ccc(N3CCCC3)cc2C)SC1=S,22µM*
CCOC(=O)CC1=NN(c2ccccc2)C(=O)/C1=C\c1ccc(N(C)C)cc1,25µM*
Cn1/c(=N/N=C/c2ccccn2)sc2ccccc21,1%
O=C(c1ccncc1)N1CCC2(CCN(Cc3nccs3)CC2)CC1,9%
CN=C1S/C(=C\c2ccc(N3CCOCC3)cc2C)C(=O)N1C,0%
Cc1ccc(/C=N/Nc2ncnc3nc[nH]c23)cc1,9%[57.5 µM]
CCCCC/C=C\C/C=C\C/C=C\C/C=C\CCCC(=O)O[C@H](COCCCCCCCCCCCCCCCC)COP(=O)([O-])OCC[N+](C)(C)C,2%
COc1ccc(-n2nc([N+](=O)[O-])c(=NCc3cccnc3)n2O)cc1,-5%
O=C(O)c1ccc2cc(-c3ccc(O)c(C45CC6CC(CC(C6)C4)C5)c3)ccc2c1,25µM*
CC(=O)Oc1cc2c(c(C)c1OC(C)=O)CC=C1[C@]3(C)CC[C@]4(C)CC[C@@](C)(C(=O)O)CC4[C@]3(C)CC[C@]12C (stereo partly specified),6%
COC(=O)N[C@@H](/C=C/c1ccccc1)C[N+](=O)[O-],-4%
Cc1ccc(N2CCN(/N=C/c3ccccc3[N+](=O)[O-])CC2)cc1,-4%
O=C(O)c1cccc(NC2=C(N3CCOCC3)C(=O)c3ccccc3C2=O)c1,6%[57.5 µM]
SMILES,ERK EGF block
CCCN1C=CC(=CC=C(C#N)C#N)C=C1,28%[57.5 µM]
Cc1ccc(/C=C2\C(=O)Nc3ccccc32)o1,4%
COc1c(C=O)c(=O)[nH]c2c(OC)cccc12,-7%
CCC(=O)C(C(=O)OC)[C@H](CCc1ccccc1)NC(=O)OC (stereo partly specified),-5%
O=[N+]([O-])c1cccc(C(=S)N2CCN(c3ccccc3)CC2)c1,6%
CCOc1cccc(C(=O)NNC(=O)CCC(=O)O)c1,-4%
Cn1cccc1C(=O)OCC(=O)NC(=O)NC1CCCCC1,0%
CC1=NNC(=O)c2ccccc2O1,-5%
CC[n+]1c(/C=C/c2ccc(N(C)C)cc2)ccc2ccccc21,3%
CC1(OC(=O)c2cnc3ccccc3n2)C(=O)C=C2C=C(c3ccsc3)OC=C2C1=O (stereo unspecified),-12%
O=C(/C=C/c1cccnc1)/C=C/c1cccnc1,10µM*
COc1ccc2nc3c(cc2c1)Cc1ccccc1-3,13%
CCCCC/C=C\C/C=C\CCCCCCCC(=O)NCCc1ccc(O)c(O)c1,-9%
COc1cc(C)c(NC(=S)Nc2cccc(Cl)c2)cc1OC,-4%
COc1ccccc1N1CCN(/N=C/c2cccc(OC)c2O)CC1,-9%
O=C(c1cnccn1)N1CCC2(CCCN(Cc3nccs3)C2)CC1,9%
CCCNC(=O)c1noc2c1CCc1ccccc1-2,9%
CC(C)OC(=O)[C@@H]1CC[C@H](C)[C@@H](CCCCO)O1,-20%
Cc1ccc(OCC(=O)NNC(=O)CSc2ncnc3sc(C)c(C)c23)cc1,-1%
CC1=NN(c2ccc([N+](=O)[O-])cc2)C(=O)/C1=C\N(C)C,-3%
COc1cc2oc(=O)c3c4c(cc5ccc(c1CCN(C)C)c2c53)OCO4,-16%
CCOc1ccc2[nH]c3c(N4CCc5ccccc5C4)ncnc3c2c1,32µM*
CCOC(=O)CC1=NN(c2ccccc2)C(=O)C1,-2%
O=C(O)c1ccc(COc2ccc3ccccc3c2/C=C2/NC(=O)N(Cc3ccc(F)cc3)C2=O)cc1,35µM*
Cn1cc(C=O)c2ccccc21,19%
SMILES,ERK EGF block
CC(=O)N1CCC2(CC1)CN(C(c1ccccc1)c1ccccc1)C2,-6%
Cc1[nH]c2ccccc2c1N=Nc1ccc(F)cc1,2%
O=C1/C(=C/c2ccccn2)SC(=S)N1c1cccc(O)c1,4%[57.5 µM]
O=C(O)c1cccc(Nc2cc(Cl)c3nonc3c2[N+](=O)[O-])c1,0%
CN(C)Cc1ccccc1-c1ccc2ncnc(NCc3ccccc3)c2c1,16%
CC(=O)N(c1ccccc1C)C1CCCC1,8%
CCOC(=O)C1CCN(c2ncnc3c2cnn3-c2ccc(OC)cc2)CC1,10%[57.5 µM]
COC(=O)N1C(c2ccccc2)=Cc2ccccc2C1C1(C(=O)OC)CCCC1=O (stereo unspecified),-6%
O=C(/C=C/c1ccncc1)c1cc(Cl)ccc1O,9%[57.5 µM]
COc1ccc(C(=O)N2CCC3(CCCN(Cc4ccccc4OC)C3)CC2)cc1,-3%
COc1ccc(OCC(Cn2cnc3ccccc32)OC(C)=O)cc1 (stereo unspecified),-3%
CNC(=O)[C@H]1O[C@@H](n2cnc3c(NCc4cccc(I)c4)ncnc32)[C@H](O)[C@H]1O,19%
C(=N\N1CCN(Cc2ccccc2)CC1)/c1cccnc1,4%
CCNc1ncc2nc(-c3cc(F)cc(F)c3)c(=O)n(-c3ccccc3)c2n1,-15%
Cc1cccc(Nc2ncnc3nc[nH]c23)c1,28µM*
COc1ccc(NC(=O)N2CC[C@@]3(CCCN(C(=O)c4ccc(OC)cc4)C3)C2)cc1,-9%
O=C1C(NS(=O)(=O)c2ccc(Cl)cc2)=C(N2CCCCC2)C(=O)c2ccccc21,14µM*
O=C1C(Cl)=C(N2CCC(C(=O)O)CC2)C(=O)c2ccccc21,-10%[57.5 µM]
O=C(NCC1CCCO1)/C(=C\c1ccco1)NC(=O)c1ccc(Cl)cc1 (stereo unspecified),8%
COc1ccc(-n2ncc3c(N4CCC(C(N)=O)CC4)ncnc32)cc1,6%[57.5 µM]
Nc1ccc(SC(F)(F)F)cc1,19%
C[C@@H]1C[C@](C)(C(=O)c2ccc3ccccc3c2)C=C1c1ccc2ccccc2c1,0%
C/C(N)=C(/C#N)C(=O)CSc1ccccc1F,-7%
Cc1ccc(S(=O)(=O)N2c3ccccc3-c3c(ssc3=S)C2(C)C)cc1,13µM*
